# From PubChem BioAssay (EPA / NIEHS)
# Inconclusive results are not listed. The source made the active and inactive calls. The calls were made as follows, unless noted: active = hit-call score of the fitted dose curve at least 0.9, where 1 is the maximum; inactive = score below 0.9.
# Test: CCTE_Shafer_MEA_dev_bursting_electrodes_number: CCTE's Neural Network Formation Assay for Number of Bursting Electrodes, Shafer Lab (AID 2284043; active = hit-call score of the fitted dose curve at least 0.9, where 1 is the maximum;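 as to AC50: potency is for loss of bursting electrodes relative to DMSO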)
# Method in brief: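 Primary rat cortical neurons plated on 16-electrode MEA wells, exposed from day 0 with compound renewed at DIV 5 and 9. Electrodes bursting ≥1 burst per 2 min counted on days 5, 7, 9 and 12; trapezoidal AUC across days, fitted for loss versus DMSO.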
Compound,AC50,outcome
Cc1ccccc1OP(=O)(Oc1ccccc1C)Oc1ccccc1C,15 µM (active),–
FC(F)OCC(F)(F)C(F)(F)F,–,inactive
NC(=O)c1ccc(N)nc1,5.44 µM (active),–
C=CC(F)(C(F)(F)F)C(F)(F)C(F)(F)F (stereo not drawn),–,inactive
CC(=O)C(F)(F)C(F)(F)F,–,inactive
CC(C)[C@@H](Nc1ccc(C(F)(F)F)cc1Cl)C(=O)OC(C#N)c1cccc(Oc2ccccc2)c1 (stereo partly drawn),14.5 µM (active),–
Cc1cc(C(F)(C(F)(F)F)C(F)(F)F)ccc1NC(=O)c1cccc(I)c1C(=O)NC(C)(C)CS(C)(=O)=O,11.3 µM (active),–
O=S(=O)(F)C(F)(F)C(F)(F)C(F)(F)C(F)(F)F,–,inactive
OC(Cc1ccccc1Cl)(Cn1[nH]cnc1=S)C1(Cl)CC1 (stereo not drawn),29.9 µM (active),–
CCOCn1c(-c2ccc(Cl)cc2)c(C#N)c(Br)c1C(F)(F)F,4.44 µM (active),–
C=CCOC(F)(C(F)(F)F)C(F)(F)F,–,inactive
CNC(=O)CSP(=O)(OC)OC,–,inactive
CC1(C)[C@H](C(=O)O[C@H](C#N)c2cccc(Oc3ccccc3)c2)[C@@H]1/C=C(\Cl)C(F)(F)F,12.9 µM (active),–

# Test: CCTE_Shafer_MEA_dev_per_burst_interspike_interval: CCTE's Neural Network Formation Assay for Burst Interspike Interval, Shafer Lab (AID 2284044);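 also: mean spike spacing inside bursts as AUC over recordings on days 5 7 9 12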;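 as to AC50: potency for a decrease of within-burst interspike interval below DMSO level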
# Method in brief: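 Developmental network-formation MEA in primary rat cortical cultures with exposure spanning days 0–12. Within-burst ISI is averaged per well and integrated across recording days by area under the curve, with DMSO as negative control baseline.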
Compound,outcome,AC50
Cc1ccccc1OP(=O)(Oc1ccccc1C)Oc1ccccc1C,inactive,–
FC(F)OCC(F)(F)C(F)(F)F,inactive,–
NC(=O)c1ccc(N)nc1,–,8.19 µM (active)
C=CC(F)(C(F)(F)F)C(F)(F)C(F)(F)F (stereo not drawn),inactive,–
CC(=O)C(F)(F)C(F)(F)F,inactive,–
CC(C)[C@@H](Nc1ccc(C(F)(F)F)cc1Cl)C(=O)OC(C#N)c1cccc(Oc2ccccc2)c1 (stereo partly drawn),inactive,–
Cc1cc(C(F)(C(F)(F)F)C(F)(F)F)ccc1NC(=O)c1cccc(I)c1C(=O)NC(C)(C)CS(C)(=O)=O,inactive,–
O=S(=O)(F)C(F)(F)C(F)(F)C(F)(F)C(F)(F)F,inactive,–
OC(Cc1ccccc1Cl)(Cn1[nH]cnc1=S)C1(Cl)CC1 (stereo not drawn),–,11.2 µM (active)
CCOCn1c(-c2ccc(Cl)cc2)c(C#N)c(Br)c1C(F)(F)F,–,1.61 µM (active)
C=CCOC(F)(C(F)(F)F)C(F)(F)F,inactive,–
CNC(=O)CSP(=O)(OC)OC,inactive,–
CS(=O)(=O)c1ccc(C(=O)C2C(=O)CCCC2=O)c(Cl)c1COCC(F)(F)F,inactive,–
CC1(C)[C@H](C(=O)O[C@H](C#N)c2cccc(Oc3ccccc3)c2)[C@@H]1/C=C(\Cl)C(F)(F)F,inactive,–
CC(F)(F)CC(F)(F)F,inactive,–
